Compound activity (PubChem)
LGR2 inh: Drosophila LGR2 receptor signaling inhibition; HEK293 LGR2, CRE-luciferase, bursicon-stimulated, 4 h; 380,000 tested, 0.35% active; inhibition, % at 9.99 µM;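 active means drop in luminescence signal, shown as inhibition above about 50% in the replicate tests, limit read from the data, passing the limit was not always enough; inconclusive means probably only some replicates passing the limit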;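 further: agonist challenge used bursicon conditioned medium at about half maximal strength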
TWEAK Fn14 block: blocks TWEAK-Fn14 interaction in a reporter cell assay | TWEAK-stimulated Fn14 reporter cells, luciferase luminescence, 8 h | inhibition, % at 10 µM | 360,000 tested, 2% active | AID 1159606; in the data active means inhibition above about 50%
EWS-Fli block: inhibitors of EWS/Fli oncoprotein transcriptional activity. inhibition, % at 12.6 µM. A673 NR0B1-luciferase reporter, viability-normalised. 350,000 tested, 0.67% active;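 active means mean inhibition of at least 50% after viability correction, with every replicate also passing that limit; inconclusive means mean reaches 50% but only one of two replicates passes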;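 further: firefly luciferase signal divided by Alamar Blue viability fluorescence both relative to DMSO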
PAX8 reporter: lowers PAX8-driven luciferase in RMG-I cells. RMG-I TPO-luciferase reporter, SteadyGlo, 24 h. inhibition, % at 12.6 µM. 360,000 tested, 1.2% active. AID 652154;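 active means mean replicate inhibition at least 60% with every replicate also reaching 60%; inconclusive means only one of the two criteria is met; inactive means mean below 60% and not all replicates reaching 60%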;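 further: luciferase light reporting Pax8 driven TPO promoter activity; plate controls were median of neutral control wells for no effect and mitoxantrone controls for full effect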
TROY signal inh: blocks TROY-dependent signaling in reporter cells; Q293 LMP1-TROYcd NF-kB luciferase reporter, 4 h; inhibition, % at 10 µM; 360,000 tested, 0.98% active;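 active means compounds whose plate-normalised and pattern-corrected inhibition of the luciferase reporter signal at the single screening dose is 50% or more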
EBV LMP1 NFkB: Epstein-Barr LMP1 NF-kappaB reporter inhibition; inhibition, % at 12.5 µM; AID 504558; LMP1-induced NF-kappaB luciferase reporter cells, luminescence; 350,000 tested, 0.69% active; in the data active means inhibition above about 41%; inconclusive means no clear call, values can overlap the other calls;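 further: 0% = neutral control wells and 100% = reference inhibitor control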
Numbers without * were called inactive; ? = inconclusive; nt = not tested or not shown. Rows were chosen to be rich in hits. Some 3.1% of all compounds tested hit in one or more screens of this group.

SMILES | LGR2 inh | TWEAK Fn14 block | EWS-Fli block | PAX8 reporter | TROY signal inh | EBV LMP1 NFkB
CCN1C(=O)/C(=C/c2nc3ccccc3c(=O)n2-c2ccccc2)c2ccccc21 | nt | 58* | nt | nt | 27 | 2
CCN(CC)C(=O)c1cccc(-c2csc(C(C)(O)c3cccc(OC)c3)n2)c1 (stereo not drawn) | 19 | 65* | 16 | 22 | 40 | nt
Cc1nnc(NC(=O)CSc2nc3c(c(=O)n2CCc2ccccc2)SC(C)C3)s1 (stereo not drawn) | 9 | -24 | 5 | 11 | -13 | -4
CS(=O)(=O)c1ccc2nc(NC(=O)c3cccs3)sc2c1 | 25 | 69* | nt | nt | 34 | 21
COc1ccccc1CN(C)C[C@@H]1OCc2cn(nn2)CCCC(=O)N([C@H](C)CO)C[C@@H]1C | 2 | nt | 6 | nt | nt | nt
O=C(CCS(=O)(=O)Cc1ccccc1)Nc1nnc(C(F)(F)F)s1 | -1 | -25 | -49 | 38 | -35 | 10
C[C@@H](NC(=O)[C@H]1N[C@H]2c3ccc(C4=CCCCC4)c(=O)n3C[C@H]2[C@@H]1CO)c1ccccc1 | -3 | nt | 2 | nt | nt | nt
C[C@@H]1CN([C@@H](C)CO)C(=O)c2cc(C#CC3CCCC3)cnc2O[C@@H]1CN(C)C(=O)C1CC1 | -9 | nt | 16 | nt | nt | nt
C[C@H](CO)N1C[C@H](C)[C@@H](CN(C)C(=O)Nc2ccc3c(c2)OCO3)OCCCC[C@H](C)Oc2ccc(NS(C)(=O)=O)cc2C1=O | -10 | nt | -9 | nt | nt | nt
CC(=O)c1cccc2c(O)c(C3=Nc4ccccc4C3=O)[nH]c12 | nt | 11 | nt | -103 | 54* | -36
COc1cccc(N=c2oc3ccc(OC)cc3cc2-c2nc3ccccc3[nH]2)c1 | nt | 62* | nt | -101 | 48 | -58
CC1CN(CC(O)COC(c2ccccc2)c2ccccc2)CC(C)O1 (stereo not drawn) | nt | -14 | 10 | 120* | 5 | 1
C[C@@H]1CN([C@@H](C)CO)C(=O)c2cc(N(C)C)ccc2O[C@@H](C)CCCCO[C@@H]1CN(C)Cc1ccc(C(=O)O)cc1 | -5 | nt | -2 | -13 | nt | nt
CN1CCN(C(=O)C[C@H]2CC[C@H]3[C@@H](COC[C@@H](O)CN3C(=O)Cc3ccccc3)O2)CC1 | -9 | nt | 3 | 0 | nt | nt
C/C(=N\NC(=S)NC1CCCCC1)c1ccc(Cl)c(Cl)c1 | 1 | 62* | 3 | -5 | 41 | -3
OC1c2cc(Br)ccc2N=C2CCCCCN21 (stereo not drawn) | -34 | -15 | -27 | 70* | -33 | nt
CCCNC(=O)N1CCC2(CC1)CN(C(=O)CC)[C@@H](CO)c1[nH]c3cc(OC)ccc3c12 | 2 | nt | 1 | nt | nt | nt
CC(C)=CCC/C(C)=C/CNC(=O)C[C@H]1C[C@H](C(=O)N2CCOCC2)[C@@]2(C)c3[nH]c4ccc(Cl)cc4c3CCN2C1=O | 63* | 51* | 36 | 104* | 51* | 1
COc1ccccc1-c1cc(C(F)(F)F)nc(S(=O)(=O)CCCC(=O)O)n1 | nt | 28 | nt | nt | 14 | -15
CCOC(=O)c1oc2ccccc2c1CSc1nnc(-c2ccco2)o1 | nt | 59* | nt | 6 | 2 | 2
Cc1[nH]c2ccccc2c(=O)c1C(=O)/C=C/c1ccccc1 | 74* | 88* | 49 | 103* | 64* | 24
O=C(NC1CCCc2ccccc21)C1CCN(S(=O)(=O)c2cccc(C(F)(F)F)c2)CC1 (stereo not drawn) | 8 | 5 | 15 | 70* | 8 | -6
Cc1cc(C(=O)COC(=O)C2=NNC(=O)CC2)c(C)n1-c1ccccc1 | -31 | 7 | 5 | nt | 57* | 0
CCN(CC)CC(=O)Nc1ccc(-c2nc3cc(NC(=O)CN(CC)CC)ccc3o2)cc1 | nt | -111 | nt | nt | -11 | -49
CN(C)c1ccc(C=C2C=CC=C2)cc1 | nt | 62* | -95 | -86 | 9 | -5
C[C@H]1CN([C@@H](C)CO)S(=O)(=O)c2ccc(-c3cccc(C#N)c3)cc2O[C@@H]1CN(C)C(=O)Nc1cc(F)ccc1F | -7 | nt | -3 | -25 | nt | nt
C/C=C/c1cnc2c(c1)C(=O)N([C@H](C)CO)C[C@@H](C)[C@@H](CN(C)C(=O)NCCC)O2 | 11 | nt | -10 | nt | nt | nt
CCCCC(=O)NC(c1ccc(C(C)C)cc1)c1ccc2cccnc2c1O (stereo not drawn) | 27 | 22 | 43 | 85* | 16 | 50*
